{
  "source": "ChEMBL document CHEMBL3988442",
  "about": "“University of Dundee, Small-Polar-MMV Screening Library” (2021)",
  "note": "Out of some 48,000 compounds screened, about 13,000 (27%) showed an effect of 50% or more. The list shows a part of the results.",
  "data": [
    {"tested_on": "Wolbachia pipientis", "assay": "Anti-Wolbachia Cell-Based Screen", "type": "functional", "parameters": "scale not given: in the data most compounds retested in dose-response had high values", "settings": "5 µM", "units": {"Percent Effect": "%"}, "values": [
      {"smiles": "Cc1ccc(CN2CCC3(CCCN(C(=O)N(C)C)C3)C2)cc1", "note": "(stereo not given)", "Percent Effect": -1.979},
      {"smiles": "Cc1nc(N)ncc1C(=O)N1CCCC(CCc2ccc(F)cc2)C1", "note": "(stereo not given)", "Percent Effect": 102.6},
      {"smiles": "CCOCC1CN(c2ncc(F)cn2)Cc2cn(CC)nc21", "note": "(stereo not given)", "Percent Effect": -1.494},
      {"smiles": "CCN(Cc1ccccc1C)S(C)(=O)=O", "Percent Effect": -4.247},
      {"smiles": "Cc1noc(OCCOc2cccc(C#N)c2)n1", "Percent Effect": 0.996},
      {"smiles": "COCCC(=O)N1CC2(CCN(Cc3ccncc3)CC2)C1", "Percent Effect": 12.72},
      {"smiles": "COCCC1COC2(CCN(C(=O)C3CCCCC3)CC2)C1", "note": "(stereo not given)", "Percent Effect": -0.113},
      {"smiles": "CCCNC(=O)COc1ccc(C)cn1", "Percent Effect": 4.173},
      {"smiles": "CCC(=O)N1CCc2[nH]cnc2C12CCN(C(=O)CCS(C)(=O)=O)CC2", "Percent Effect": -8.696},
      {"smiles": "CN(Cc1ccsc1)C(=O)Cn1c(CS(C)(=O)=O)nc2ccccc21", "Percent Effect": 150.1},
      {"smiles": "O=C(Cn1ccc2c(Cl)cccc21)N[C@@H](C(=O)O)c1ccccc1", "Percent Effect": 2.253},
      {"smiles": "Cc1ccc(S(=O)(=O)N2C[C@H]3C[C@H](NC(=O)c4ccn(C)n4)[C@H]3C2)cc1", "Percent Effect": 0.5687},
      {"smiles": "CSc1ncccc1C(=O)N1C[C@H]2CC[C@@H]1CN(CC(=O)N(C)C)C2", "Percent Effect": -12.01},
      {"smiles": "CCC(O)CN(c1ccccc1)S(=O)(=O)c1cnc(C)s1", "note": "(stereo not given)", "Percent Effect": -3.963},
      {"smiles": "O=C(O)C(F)(F)F.O=C(O)C(F)(F)F.O=C(O)c1cc2c(nc1NCC1CC1)CCN(C1CCOC1)CC2", "note": "(stereo not given)", "Percent Effect": -1.204},
      {"smiles": "Cc1nc(S(=O)(=O)CCn2cccn2)n(C2CCCC2)c1C", "Percent Effect": -3.165},
      {"smiles": "Cc1nc(C2CCN(C[C@H](C)CO)CC2)cc(N2CCOCC2)n1", "Percent Effect": 2.667},
      {"smiles": "COc1ccc(CN2C[C@@H](CN(C)C)[C@@H](CO)C2)cc1CN1CCCC1", "Percent Effect": 7.819},
      {"smiles": "Cc1nc(CN2CCCC(NCc3ccc4ccccc4c3)C2)no1", "note": "(stereo not given)", "Percent Effect": 117},
      {"smiles": "COCCN(CC1CCCN(C2Cc3ccccc3C2)C1)C(=O)CSC", "note": "(stereo not given)", "Percent Effect": -15.09},
      {"smiles": "Cc1nc(-c2cccc(C#N)c2)nn1CC1(O)CCCCC1", "Percent Effect": -14.51},
      {"smiles": "COCCN1CCc2cc(C(=O)NCC3CC3)c(NC(C)C)nc2CC1.O=C(O)C(F)(F)F.O=C(O)C(F)(F)F", "Percent Effect": -15.94},
      {"smiles": "CNC(=O)c1c(C)cccc1NCc1nnc(C2CC2)o1", "Percent Effect": -4.757},
      {"smiles": "Cc1cccc(CN2CCC3(CC2)NC(=O)C[C@H]3c2cnn(C)c2)n1.O=C(O)C(F)(F)F", "Percent Effect": 84.49},
      {"smiles": "CC(c1ccccn1)N(C)C(=O)NCCn1c(=O)oc2ccccc21", "note": "(stereo not given)", "Percent Effect": -13.01},
      {"smiles": "Cc1cc(CNCC2Cn3nnc(C)c3CO2)oc1C.O=C(O)C(F)(F)F", "note": "(stereo not given)", "Percent Effect": -14.18},
      {"smiles": "CCn1cnnc1CNC(=O)NCC(O)c1ccc(OC)cc1", "note": "(stereo not given)", "Percent Effect": 3.56},
      {"smiles": "CCCc1nc(C)cc(N2CCNC(C(=O)Nc3ccc(C)nc3)C2)n1", "note": "(stereo not given)", "Percent Effect": -5.575},
      {"smiles": "OCc1cc2ccccc2nc1N1CCCC1", "Percent Effect": 4.126},
      {"smiles": "Cc1noc(C)c1CNCC1COCc2c(-c3ccsc3)nnn2C1.O=C(O)C(F)(F)F", "note": "(stereo not given)", "Percent Effect": 0.4259},
      {"smiles": "C[C@@H](NC(=O)c1cccs1)c1onc(-c2cccnc2)c1C(=O)O.Cl", "Percent Effect": -7.123},
      {"smiles": "COc1cccc(C(C)N2CCN(S(=O)(=O)c3ccccc3)CC2)c1", "note": "(stereo not given)", "Percent Effect": -3.731},
      {"smiles": "CNC(=O)CN1CC[C@H]2CN(C(=O)c3ccc(C)cc3)C[C@H]2C1.O=C(O)C(F)(F)F", "Percent Effect": 117},
      {"smiles": "O=C(N[C@@H]1CN(Cc2cccc3[nH]ccc23)C[C@H]1O)c1cscn1", "Percent Effect": 113.8},
      {"smiles": "CC(=O)NC(Cc1c[nH]c2cc(F)ccc12)C(=O)Nc1nncs1", "note": "(stereo not given)", "Percent Effect": -20.07},
      {"smiles": "COc1ccc(NC(=O)NCC(O)c2ccccc2F)c(OC)c1", "note": "(stereo not given)", "Percent Effect": 84.27},
      {"smiles": "CC(NC(=O)NCCCn1ccnc1)c1ccc2c(c1)CCC(=O)N2", "note": "(stereo not given)", "Percent Effect": -10.33},
      {"smiles": "c1ccc(C(Cn2cccn2)Nc2cnccn2)cc1", "note": "(stereo not given)", "Percent Effect": 93.79},
      {"smiles": "Cc1cc(Nc2ccccn2)nc(C2CCCN(CCO)C2)n1.O=CO", "note": "(stereo not given)", "Percent Effect": 136},
      {"smiles": "CCOC(=O)N1CC(=O)N(CCc2ccccc2)CC(O)C1", "note": "(stereo not given)", "Percent Effect": 123.2},
      {"smiles": "Cc1ccc(OCC(=O)NCc2ccccc2F)nc1", "Percent Effect": -9.663},
      {"smiles": "CCC1CN(CC(=O)Nc2cc(C)nn2C)CCO1", "note": "(stereo not given)", "Percent Effect": 11.37},
      {"smiles": "COCCN1CCc2c(c(COc3cccnc3)nn2C)C1.O=C(O)C(F)(F)F.O=C(O)C(F)(F)F", "Percent Effect": 96.91},
      {"smiles": "Cc1cccc(C(=O)N2C[C@H]3CC[C@@H]2CN(S(=O)(=O)N(C)C)C3)n1", "Percent Effect": -20.97},
      {"smiles": "COc1ccc(CN2CCN(C(C)=O)CC2)cc1SC(F)(F)F", "Percent Effect": -8.503}
    ]}
  ]
}
